Screening results as filed in PubChem BioAssay.
TDP1 cell noCPT – qHTS for Inhibitors of human tyrosyl-DNA phosphodiesterase 1 (TDP1): qHTS in cells in absence of CPT; Potency, µM (titrated, usually from 46.2 µM), for the others: at the highest dose activity change, negative = growth inhibition, actives largely listed as inhibitors; 15% of 420,000 active; DT40 Tdp1-/- hTDP1 cells, no CPT, ATP luminescence, 48 h; AID 686978, 2013; note: potency is the fitted concentration of half-maximal effect; nearly all actives have a fitted effect of over 55% in size
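Seeded 400 DT40-hTDP1 cells/well (vehicle DMSO, no 20 nM CPT); pinned compounds; ≥48 hr at 37 °C; CellTiter-Glo luminescence as viability measure.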
DT40 TDP1 CPT – qHTS for Inhibitors of human tyrosyl-DNA phosphodiesterase 1 (TDP1): qHTS in cells in presence of CPT | chicken DT40 Tdp1-/-;hTDP1 cells + 20 nM CPT, ATP luminescence, 48 h | Potency, µM (top dose mostly 46.2 µM), for the others: at the highest dose activity change, negative = growth inhibition, hits mostly inhibitors | 12% of 420,000 active | AID 686979, 2013; note: potency is the fitted concentration of half-maximal effect; nearly all actives have a fitted effect of over 55% in size
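Cell growth measured by CellTiter-Glo luminescence after a minimum 48 h, 37 C compound exposure with 20 nM CPT in Tdp1-knockout DT40 cells stably expressing hTDP1, seeded 400/well; qHTS titration format.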
HT1080-NT tox – qHTS for induction of synthetic lethality in tumor cells producing 2HG: qHTS for the HT-1080-NT fibrosarcoma cell line; Potency, µM (top dose mostly 46.1 µM), for the others: at the highest dose activity, negative = less viability, usual class: cytotoxic; HT-1080-NT fibrosarcoma viability, CellTiter-Glo ATP luminescence, 48 h; 1.6% of 360,000 active;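 note: NT is the 2HG producing partner of a matched IDH1 knockdown line; potency is the fitted concentration of half-maximal effect; 0% = DMSO-treated cells and -100% = media-only wells without cells; nearly all actives have a fitted effect of over 55% in size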
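Viability by CellTiter-Glo luminescence after 48 h compound exposure at 37C of HT-1080-NT cells (750/well, RPMI, 5% FBS). % activity scaled between DMSO wells and medium-only wells, then curve-fitted and categorized by curve class.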
IL1B secr inh – qHTS for Inhibitors of Inflammasome Signaling: IL-1-beta AlphaLISA Primary Screen | THP-1 LPS/ATP IL-1B secretion, AlphaLISA, 16 h; active compounds read low | activity change, % at 57.5 µM | 4.7% of 360,000 active | AID 743279, 2014; in the data active = activity change below about -50%; inconclusive = mostly about -30% to -49%
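THP-1 cells pretreated 1 hr with compounds (up to 57.5 uM final), then stimulated with LPS (250 ng/mL final) plus ATP (1.25 mM final); secreted IL-1B measured by AlphaLISA after 16 hr, decreased signal indicating inhibition.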
HT1080 IDH1KD tx – qHTS for induction of synthetic lethality in tumor cells producing 2HG: qHTS for the HT-1080-IDH1KD cell line; HT-1080 IDH1 knockdown viability, ATP luminescence, 48 h; Potency, µM (titrated, usually from 46.1 µM), inactives show top-dose activity, negative = toxicity, hits mostly cytotoxic; 2% of 360,000 active;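 note: potency is the fitted concentration of half-maximal effect; 0% = DMSO wells and -100% = cell-free medium wells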
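% activity derives from luminescence (CellTiter-Glo), normalised to DMSO and no-cell wells. HT-1080-IDH1KD cells, 750/well, had 48 h compound exposure at 37 °C.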
Numbers without * were called inactive; [ ] = another dose, or the depositor's remark. Only some compounds are listed: those with a hit (about 19% of all), similar ones and a draw of the others. Unless noted, calls come from the whole dose curve; as a rule, active = well fitted curve in the direction sought with a large enough effect; inconclusive = small, poorly fitted or top-dose-only effect, or another doubt; inactive = no such curve, though single readings can be large; an effect the other way counts as inactive or inconclusive. Unless noted, % is set by controls: 0 for no effect and ±100 for the full control effect.

Results for CCC(C)n1c(O)c(C(c2ccccn2)c2c(O)n(C(C)CC)c(=S)[nH]c2=O)c(=O)[nH]c1=S (centres undefined) ?
TDP1 cell noCPT: 0.3%; DT40 TDP1 CPT: 7.2%; HT1080-NT tox: 3.1%; IL1B secr inh: 0.6; HT1080 IDH1KD tx: 16.8%

Results for C[C@@H]1CC[C@H]2[C@@H](C)C(=O)O[C@@H]3O[C@@]4(C)CC[C@@H]1[C@]32OO4 ?
TDP1 cell noCPT: 4.11µM*; DT40 TDP1 CPT: 0.651µM*; HT1080-NT tox: -1.6%; IL1B secr inh: 9.9; HT1080 IDH1KD tx: -13.3%

What do the screens show for `CCN(CC)C(=O)c1ccc(NC(=O)c2ccc3c(c2)NC(=O)CS3)cc1`?
TDP1 cell noCPT: -1.0%; DT40 TDP1 CPT: -4.9%; HT1080-NT tox: -1.6%; IL1B secr inh: -4.1; HT1080 IDH1KD tx: -5.6%

What do the screens show for `O[C@@H]1CCCN2C[C@@H](O)[C@@H](O)C12` (some centres undefined)?
TDP1 cell noCPT: -1.6%[166 µM]; DT40 TDP1 CPT: -4.5%[166 µM]

How did C[C@H]1CNC(=O)c2c(C(=O)N3CCN(C(=O)OC(C)(C)C)CC3)ncn21 do in these assays?
TDP1 cell noCPT: inconclusive; DT40 TDP1 CPT: 25.9µM*; HT1080-NT tox: -8.3%; IL1B secr inh: -26.9; HT1080 IDH1KD tx: -10.9%

How did CC1N(O)C2CCCCCC2N1O (centres undefined) do in these assays?
TDP1 cell noCPT: 2.4%; DT40 TDP1 CPT: 10.0%; HT1080-NT tox: 17.2%; IL1B secr inh: 11.8; HT1080 IDH1KD tx: 19.8%

What do the screens show for `CCc1nn(CC(=O)N2CCN(Cc3ccc4c(c3)OCO4)CC2)c(=O)c2cc3occc3n12`?
TDP1 cell noCPT: inconclusive; DT40 TDP1 CPT: inconclusive; HT1080-NT tox: -2.4%; IL1B secr inh: -19.4; HT1080 IDH1KD tx: -20.3%

How did CC(C)(C)C(=O)N1Cc2ccccc2-n2nncc2C1 do in these assays?
TDP1 cell noCPT: -28.1%; DT40 TDP1 CPT: inconclusive; HT1080-NT tox: 10.3%; IL1B secr inh: -10.3; HT1080 IDH1KD tx: 8.5%

How did COc1ccc(C2NCCc3[nH]cnc32)cc1 (centres undefined) do in these assays?
TDP1 cell noCPT: -3.7%; DT40 TDP1 CPT: 17.7%; HT1080-NT tox: 12.1%; IL1B secr inh: -20.3; HT1080 IDH1KD tx: 15.8%

What do the screens show for `Cc1cc(C)c(Cn2c(C(=O)O)c(C=O)c3ccccc32)c(C)c1`?
TDP1 cell noCPT: 6.3%; DT40 TDP1 CPT: 7.1%; HT1080-NT tox: 2.5%; IL1B secr inh: 39.9; HT1080 IDH1KD tx: 0.2%

Results for CCC1Nc2cc(Cl)c(S(N)(=O)=O)cc2S(=O)(=O)N1 (centres undefined) ?
TDP1 cell noCPT: -7.7%; DT40 TDP1 CPT: 0.8%

Results for O=c1c2cc(N3CCOCC3)ccc2[nH]c(=S)n1Cc1ccc(Cl)cc1 ?
TDP1 cell noCPT: 14.6µM*; DT40 TDP1 CPT: 20.6µM*; HT1080-NT tox: 2.9%; IL1B secr inh: 0.0; HT1080 IDH1KD tx: -0.9%

How did COc1cc(/C=C/[N+](=O)[O-])ccc1O do in these assays?
TDP1 cell noCPT: 9.2µM*; DT40 TDP1 CPT: 8.2µM*; HT1080-NT tox: inconclusive; IL1B secr inh: -65.0*; HT1080 IDH1KD tx: inconclusive

What do the screens show for `CN1C[C@H](C(=O)N[C@@]2(C)O[C@@]3(O)C4CCCN4C(=O)C(Cc4ccccc4)N3C2=O)C[C@H]2c3cccc4[nH]cc(c34)C[C@H]21` (some centres undefined)?
TDP1 cell noCPT: -15.3%; DT40 TDP1 CPT: 12.3%

What do the screens show for `Cc1cccc(-n2c(/C=C/c3ccccn3)nc3ccccc3c2=O)c1`?
TDP1 cell noCPT: inconclusive; DT40 TDP1 CPT: 23.1µM*; HT1080-NT tox: 1.5%; IL1B secr inh: -52.1*; HT1080 IDH1KD tx: 3.2%

How did O=C(Nc1cccc(F)c1)N1CC2(CCN(C(=O)Oc3ccccc3)CC2)C1 do in these assays?
TDP1 cell noCPT: inconclusive; DT40 TDP1 CPT: 8.8%

What do the screens show for `Cc1ccc(-n2c(C)nc3ccccc3c2=O)c(C)c1`?
TDP1 cell noCPT: 16.4µM*; DT40 TDP1 CPT: inconclusive; HT1080-NT tox: 5.0%; IL1B secr inh: 6.6; HT1080 IDH1KD tx: -0.5%

Results for CCCNC(=O)N1[C@H]2CC[C@@H]1C(C(=O)OC)=C(c1cccc(Cl)c1)C2 ?
TDP1 cell noCPT: inconclusive; DT40 TDP1 CPT: inconclusive; HT1080-NT tox: inconclusive; IL1B secr inh: 39.1; HT1080 IDH1KD tx: 2.9%

What do the screens show for `Cc1ccc(C)c(S(=O)(=O)c2nnn3c2nc(N2CCCC2)c2sccc23)c1`?
TDP1 cell noCPT: inconclusive; DT40 TDP1 CPT: 16.4µM*

How did CN1C(=O)/C(=C/c2cccn2-c2ccc3ccccc3c2)C(=O)NC1=S do in these assays?
TDP1 cell noCPT: 5.17µM*; DT40 TDP1 CPT: 3.26µM*; HT1080-NT tox: inconclusive; IL1B secr inh: -116.9*; HT1080 IDH1KD tx: inconclusive

Results for CCN1C(=O)c2ccccc2Sc2ccc(C(=O)N3CCC4(CC3)OCCO4)cc21 ?
TDP1 cell noCPT: 13µM*; DT40 TDP1 CPT: inconclusive; HT1080-NT tox: 5.6%; IL1B secr inh: 36.4; HT1080 IDH1KD tx: -5.1%

Results for C=CC[C@@H](CC(=O)N(CCO)Cc1ccccc1)C(=O)NC[C@@H](OC(=O)[C@@H](CC=C)CC(=O)OC(C)(C)C)c1ccccc1 ?
TDP1 cell noCPT: inconclusive; DT40 TDP1 CPT: inconclusive; HT1080-NT tox: -20.0%; IL1B secr inh: inconclusive; HT1080 IDH1KD tx: -7.9%

What do the screens show for `CP(=O)(Nc1ccc(Cl)cc1)c1nc2c(s1)CCCC2` (centres undefined)?
TDP1 cell noCPT: inconclusive; DT40 TDP1 CPT: inconclusive; HT1080-NT tox: 1.7%; IL1B secr inh: 36.1; HT1080 IDH1KD tx: -8.7%

What do the screens show for `COC(=O)C1=C(c2ccccc2)C[C@@H]2CC[C@H]1N2C(=O)N1CCCC1`?
TDP1 cell noCPT: 16.4µM*; DT40 TDP1 CPT: inconclusive; HT1080-NT tox: 8.6%; IL1B secr inh: 4.1; HT1080 IDH1KD tx: 5.7%

Results for CCCC1(CCC)C(=O)NC(=Nc2ccccc2)NC1=O ?
TDP1 cell noCPT: -12.0%; DT40 TDP1 CPT: -14.1%; HT1080-NT tox: 8.4%; IL1B secr inh: -1.4; HT1080 IDH1KD tx: 8.1%
